In PubChem BioAssay AID651725 (National Center for Advancing Translational Sciences (NCATS), 2012) one finds activity change data, which are given here for 88 compounds.

In all, about 360,000 compounds went through this assay and about 2,000 (0.56%) were called active. Inconclusive results (about 2%) are left out. No stated cut-off is given here; in the data, active means activity change below about -65%; inconclusive means mostly about -30% to -63%; inactive means weaker than that. For the sample, actives were picked, then their nearest neighbours and some compounds at random.
On the % scale 0 is the no-effect control and ±100 the full control effect.

The target in this assay is Homeobox protein SIX1 (Homo sapiens) + Protein phosphatase EYA2 (Homo sapiens) (UniProt Q15475+O00167). Briefly: qHTS Assay for Inhibitors of the Six1/Eya2 Interaction. The settings on record: AlphaScreen GST-Six1/His-Eya2 binding, biochemical; hits give low values. The essentials: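 AlphaScreen with GST-Six1 and His-Eya2 (5X mix: 250 nM and 500 nM), glutathione donor and nickel acceptor beads; buffer 50 mM Tris pH 8.0, 300 mM NaCl, 1 mM TCEP; 1 h at 37 C in the dark.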
Homeobox protein SIX1 (Homo sapiens) + Protein phosphatase EYA2 (Homo sapiens), sequence (O00167 whole entry, looked up): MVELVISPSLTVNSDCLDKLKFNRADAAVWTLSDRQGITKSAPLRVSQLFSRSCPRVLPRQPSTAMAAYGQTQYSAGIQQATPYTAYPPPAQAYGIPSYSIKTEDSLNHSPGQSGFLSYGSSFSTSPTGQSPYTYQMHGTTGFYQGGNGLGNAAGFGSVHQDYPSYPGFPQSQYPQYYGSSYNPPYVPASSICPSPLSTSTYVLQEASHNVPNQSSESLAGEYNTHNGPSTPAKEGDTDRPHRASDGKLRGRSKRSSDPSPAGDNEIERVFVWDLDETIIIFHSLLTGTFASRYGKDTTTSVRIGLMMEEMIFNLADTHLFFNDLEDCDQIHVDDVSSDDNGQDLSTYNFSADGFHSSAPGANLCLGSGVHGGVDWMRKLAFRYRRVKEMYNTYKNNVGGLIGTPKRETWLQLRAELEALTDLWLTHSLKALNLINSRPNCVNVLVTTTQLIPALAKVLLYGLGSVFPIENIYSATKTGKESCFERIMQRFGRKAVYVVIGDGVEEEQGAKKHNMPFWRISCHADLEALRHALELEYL
Homeobox protein SIX1 (Homo sapiens) + Protein phosphatase EYA2 (Homo sapiens), sequence (Q15475 whole entry, looked up): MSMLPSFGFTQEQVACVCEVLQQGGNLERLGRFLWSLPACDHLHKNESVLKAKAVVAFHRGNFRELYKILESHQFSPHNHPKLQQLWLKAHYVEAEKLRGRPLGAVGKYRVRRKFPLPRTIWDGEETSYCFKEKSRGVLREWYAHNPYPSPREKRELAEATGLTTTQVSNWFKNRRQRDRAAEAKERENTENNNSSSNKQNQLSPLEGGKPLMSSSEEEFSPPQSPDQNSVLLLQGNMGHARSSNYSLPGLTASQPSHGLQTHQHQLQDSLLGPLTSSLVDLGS
Take `CC(=O)N1c2ccc(S(=O)(=O)N3CCC(C(=O)NCc4ccc(F)cc4)CC3)cc2CC1C` (stereo not drawn): the activity change is -0.504% (inactive).
For `C[C@H](NC(=O)[C@@H]1CCCN1C(=O)[C@@H]1CCCN1C(=O)c1ccccc1)c1ccccc1`, the activity change is 0.523% (inactive).
As for `O=C(CN1C(=O)C2C3C=CC(C3)C2C1=O)Nc1nc(-c2ccccn2)cs1` (stereo not drawn), the figure is -80.4% (active); as for `CCN(CC)C(=O)CSc1nc2ccccc2o1`, 6.18% (inactive); as for `CC1(C(=O)NCc2ccccc2)CN(S(C)(=O)=O)CC(=O)N1CC(F)(F)F` (stereo not drawn), 2.8% (inactive).
Regarding `COC(=O)[C@]12CCCCC=C1N(CCC1=CCCCC1)C(=O)[C@H](CC(=O)N1CCSCC1)C2`, the activity change is -5.23% (inactive).
As for `CC1(C(=O)Nc2ccc3c(c2)OCCO3)CSCC(=O)N1CCOc1ccccc1` (stereo not drawn), the figure is -5.39% (inactive); as for `CCC(c1nc2ccccc2[nH]1)n1c(=O)c(-c2cccs2)nc2ccccc21` (stereo not drawn), 9.68% (inactive); as for `CNc1[nH]ncc1[N+](=O)[O-]`, -66.5% (active).
Consider `CCOC(=O)N1CCN(C(=O)C2CCN(c3ncnc4c3sc3cccc(F)c34)CC2)CC1`, for which the activity change is -5.48% (inactive).
For the compound `CC(=O)N1Cc2cc(C(=O)NCc3cccc(F)c3)nc(-c3cccc(C4=CCCCC4)c3)c2[C@H]1CCO`, the activity change is 0.697% (inactive).
In the case of `Cc1ccc(/C=C/C(=O)OCC(=O)Nc2cccnc2Cl)cc1`, the activity change is -0.924% (inactive).
`Cc1ccc(NC(=O)c2nc[nH]c2C(=O)N[C@@H](CCCCNC(=O)OC(C)(C)C)C(=O)OC(C)(C)C)cc1`: the activity change is -3.47% (inactive).
As for `Oc1c(CN2CCN(c3ccc(F)cc3)CC2)cc(Cl)c2cccnc12`, the figure is -81.4% (active); as for `O=C(NCCCc1ccccc1)C(=O)NCC1OCCN1S(=O)(=O)c1ccccc1` (stereo not drawn), 5.49% (inactive); as for `Cc1ccc(S(=O)(=O)N[C@H]2CCC[C@@H]2O)cc1`, 7.33% (inactive).
`CC(C)(C)OC(=O)NCCCCCNC(=O)c1[nH]cnc1C(=O)Nc1nccs1`: the activity change is -76.4% (active).
In the case of `O=c1/c(=C/c2ccc(CNS(=O)(=O)c3ccccc3)o2)sc2n1CCN=2`, the activity change is -74.2% (active).
As for `Cc1cc(Br)cn2c(Cc3ccccc3C(F)(F)F)c(C3CCCCC3)nc12`, the figure is 11.6% (inactive).
As for `Oc1ccc2nc(Cc3ccccc3)[nH]c2c1`, the figure is -2.17% (inactive); as for `CC1CCCCC1NC(=O)COc1ccc(C#N)cc1` (stereo not drawn), -10.9% (inactive); as for `COCCNC(=O)C1C(=O)Nc2ccccc2C(=O)N1c1ccc2c(c1)OCCO2` (stereo not drawn), 7.33% (inactive).
As for `CCc1ccc(-c2cc(C)no2)cc1S(=O)(=O)NCCc1ccc(S(N)(=O)=O)cc1`, the figure is -4.17% (inactive); as for `CC(=O)C[C@@H]1OC[C@H](CO)N1S(=O)(=O)c1ccc(C)cc1`, 7.41% (inactive); as for `Cc1cc(C)nc(N/N=C/c2c(CO)cnc(C)c2O)n1`, -75.1% (active).
Turning to `CCOC(=O)[C@]12CCCC=C1N(CCC1=CCCCC1)C(=O)[C@H](CC(=O)N1CCCCC1)C2`, the activity change is -1.85% (inactive).
As for `CC(=O)C[C@@H]1OC[C@H](C)N1S(=O)(=O)c1ccc(C)cc1`, the activity change was -0.665% (inactive).
As for `COC(=O)[C@@]12C[C@@H](CC(=O)N3CCC(c4ccccc4)CC3)C(=O)N(Cc3ccccc3)C1=CCC(C)(C)C2`, the figure is -15.9% (inactive); as for `O=C(C(NS(=O)(=O)c1cccc2nsnc12)c1ccccc1)N1CCN(c2ccccc2)CC1` (stereo not drawn), -0.046% (inactive); as for `CC(NC(=O)c1ccco1)C(=O)Nc1nc(-c2ccccn2)cs1` (stereo not drawn), -83.1% (active).
Turning to `CC(C)Sc1ncnc2c1cnn2-c1ccccc1`, the activity change is 16.7% (inactive).
For `OCCC#Cc1ccc(N2C(c3ccsc3)=Cc3ccc(F)cc3C2c2c[nH]c3ccccc23)cc1` (stereo not drawn), the activity change was -7.53% (inactive).
As for `O=C(NCCOc1ccccc1)c1ccccc1F`, the figure is 6.38% (inactive).
As for `C=CCn1c(COc2cccc3cccnc23)nnc1SCC(=O)OC`, the figure is 0.499% (inactive); as for `CCN(CC(=O)NC1CCS(=O)(=O)C1)c1nc(-c2cccnc2)nc2ccccc12` (stereo not drawn), 5.63% (inactive); as for `O=C(Nc1ccc(C(=O)O)cc1)/C(=C/c1ccc([N+](=O)[O-])cc1)NC(=O)c1ccccc1`, -4.68% (inactive).
As for `CCc1ccc(Oc2coc3cc(OC(=O)c4cc5ccccc5oc4=O)ccc3c2=O)cc1`, the figure is -6.39% (inactive); as for `Oc1cccc(/C=N/Nc2ccc(Cl)nn2)c1O`, -85.5% (active); as for `Cc1ccc(CNC(=O)C2CCN(S(=O)(=O)c3ccc4nc5c(c(C(=O)O)c4c3)CC(C)CC5)CC2)cc1` (stereo not drawn), -65.1% (active).
As to `O=C(CSc1nc2ccccc2o1)N1CCN(c2ccccc2)CC1`, the activity change is 0.782% (inactive).
As for `Cn1c(N)c(C(=O)COC(=O)c2ccc3ccccc3c2)c(=O)n(C)c1=O`, the figure is -0.607% (inactive).
As for `CC(C)c1cc(Cn2c3ccccc3c(=O)n2C(C)Cn2cc(C3CC3)nn2)on1` (stereo not drawn), the figure is 4.06% (inactive); as for `O=C(COC(=O)Cc1ccc(Br)cc1)Nc1c(F)c(F)c(F)c(F)c1F`, 1.31% (inactive); as for `COc1ccc(Cc2nnc(SC)[nH]c2=O)cc1`, 0.132% (inactive).
Take `Cc1ccc2cc(C#N)c(NCCNC(=S)NCCCN3CCOCC3)nc2c1`: the activity change was -1.85% (inactive).
As for `COc1ccc(OC)c(/C=N/NC(=O)c2ccc[n+](CC(=O)c3ccccc3)c2)c1`, the figure is -5.56% (inactive).
As for `O=C(NCCc1ccccc1)/C(=C\c1ccc([N+](=O)[O-])cc1)NC(=O)c1ccccc1`, the activity change was 2.96% (inactive).
As for `CN1CCN(C(=O)c2ccc(NC(=O)c3ccc(Br)o3)cc2)CC1`, the figure is 1.67% (inactive); as for `CC(C)(C)Nc1nc(-c2ccccn2)nc2ccccc12`, -89.4% (active).
As for `CCN(CC(=O)NC1CCS(=O)(=O)C1)S(=O)(=O)c1ccccc1` (stereo not drawn), the figure is 9.89% (inactive); as for `COC(=O)C[C@@H]1C=C[C@@H](NC(=O)c2cccnc2)[C@@H](CO)O1`, 13.6% (inactive).
As for `O=C(Nc1ccccc1)Oc1cccc2cccnc12`, the figure is -91.9% (active); as for `Cc1ccc(S(=O)(=O)N2[C@@H](Cc3ccccc3)CO[C@H]2CC(=O)OCc2ccccc2)cc1`, -3.63% (inactive); as for `CC(=O)N1Cc2cc(C(=O)NCc3cccc(F)c3)nc(-c3cccc(C4=CCCC4)c3)c2[C@H]1CCO`, -15.8% (inactive).
Take `Cc1cc(NC(=O)CSc2ncc(C(F)(F)F)cc2Cl)no1`: the activity change was 1.15% (inactive).
As for `O=C(CCN1C(=O)C2C3C=CC(C3)C2C1=O)Nc1ccccc1F` (stereo not drawn), the figure is 2.72% (inactive).
Regarding `CCOc1ccc(N/C(N)=N/c2nc(C)c(C)c(=O)[nH]2)cc1`, the activity change is 1.12% (inactive).
As for `COc1cccc(CN(C)C(=O)CC[C@H]2O[C@@H](n3cnc4c(NC(=O)c5ccccc5)ncnc43)[C@H](O)[C@@H]2O)c1`, the figure is -3.33% (inactive); as for `Cc1cc(C)c(S(=O)(=O)N(C)CC(=O)NCC2CCCO2)c(C)c1` (stereo not drawn), 3.65% (inactive); as for `Nc1nnnn1/N=C/c1cccs1`, 2.77% (inactive).
As to `O=C(C(=O)N1CCN(c2ccccc2)CC1)c1ccc2c(c1)OCO2`, the activity change was 9.9% (inactive).
Take `CCN(CC)CCn1c(/N=C/c2cc(Br)ccc2O)nc2ccccc21`: the activity change is 4.55% (inactive).
As for `CC1CCN(S(=O)(=O)c2ccc3[nH]c(=O)ccc3c2)CC1`, the figure is -0.516% (inactive); as for `Cc1cc(OCCOc2cccc3cccnc23)c(C)cc1Cl`, -4.24% (inactive); as for `O=C(Oc1ccc(C(=S)N2CCOCC2)cc1)c1ccc(F)cc1`, -91.7% (active).
`Cc1nc2ccccc2n1CC(=O)N/N=C/c1cccs1`: the activity change is -11.4% (inactive).
As for `Cc1cccc(C)c1NC(=O)C(c1ccc(C(F)(F)F)cc1)n1c(=O)c(-c2ccco2)nc2ccccc21` (stereo not drawn), the figure is -0.0756% (inactive); as for `CN(Cc1ccccc1)C(=O)[C@@H]1CCCN1C(=O)[C@@H]1CCCN1C(=O)c1c(F)cccc1F`, 7.39% (inactive).
As for `COc1cccc(-n2c(SCC(=O)NC3CCCCC3)nc3n[nH]c(C)c3c2=N)c1`, the figure is -66.7% (active).
For the compound `O=C1c2ccccc2C(=O)N1CCCc1nc(-c2ccccc2)no1`, the activity change is 1.31% (inactive).
As for `Cc1c(N=Nc2ccc(N(C)C)cc2)c(=O)n(-c2ccccc2)n1C`, the figure is -7.33% (inactive).
With `O=C(Nc1ccc(F)cc1)C(CCc1ccccc1)N1CCN(CC(=O)N2CCCC2)CC1` (stereo not drawn), the activity change was 1.59% (inactive).
As for `CCCc1c(-c2ccccc2F)ncn1Cc1ccccc1OC`, the figure is -11.2% (inactive).
As for `O=C(COc1ccccc1F)Nc1nc(-c2ccccn2)cs1`, the figure is -84.1% (active).
As for `Cc1ccc(S(=O)(=O)N2CC3C(=O)C[C@@H](c4ccccc4Cl)N(S(=O)(=O)c4ccc(C)cc4)C3CC2c2ccccc2)cc1` (stereo partly drawn), the figure is -4.43% (inactive); as for `Cc1nn(C)cc1C(=O)NNC(=S)Nc1ccc(Cl)cc1`, 0.473% (inactive).
In the case of `O=[N+]([O-])c1ccc(N/N=C2/CCCCC2c2ccccn2)c([N+](=O)[O-])c1` (stereo not drawn), the activity change was -4.9% (inactive).
As for `Cc1cc([N+](=O)[O-])c(NC2CCCCC2)c([N+](=O)[O-])c1`, the figure is -69.3% (active); as for `CC(C)OC(=O)CC(=O)CC(O)c1cccc([N+](=O)[O-])c1` (stereo not drawn), -3.63% (inactive); as for `COc1ccc(C(C)(C)C)cc1NC(=O)CN(C)C1=NS(=O)(=O)c2ccccc21`, 4.86% (inactive).
As to `NN=C(NN=Cc1ccccc1)c1ccccc1`, the activity change is 15.8% (inactive).
As for `O=C(NC1CCCCC1)C(c1cc2ccccc2o1)n1c(=O)c(-c2ccco2)nc2ccccc21` (stereo not drawn), the figure is 6.65% (inactive); as for `COc1ccc(N(CCC#N)S(=O)(=O)c2ccc(Cl)cc2)cc1`, 3.78% (inactive).
As for `Oc1ccc(Br)cc1/C=N/Nc1ccccn1`, the figure is -77.2% (active); as for `Cc1cc(NC(=O)c2ccccc2C)no1`, 9.99% (inactive).
Regarding `CCCCCNC(=O)C(c1ccc(OC)cc1)n1c(=O)c(-c2ccccc2)nc2ccccc21` (stereo not drawn), the activity change was 5.06% (inactive).
As to `CCOC(=O)c1nc(Nc2ccc(C(=O)OC)cc2)c2ccccc2n1`, the activity change is -84.8% (active).
As for `CCOC(=O)[C@]12CCCC=C1N(CCC1=CCCCC1)C(=O)[C@H](CC(=O)N1CCSCC1)C2`, the figure is -5.61% (inactive).
